Measurements: PubChem BioAssay
A number with no mark means an inactive call. Rule as the data show it, unless noted: active = inhibition above about 37%; inactive = the rest.

System: not listed separately
Experiment: compounds altering circadian rhythm period length – cell-based, LOPAC library, luminescence reporter (AID 2774; call rule not given here;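 also: values are relative to mean of DMSO wells on each plate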)
Conditions: circadian reporter cells, at 7 µM, actives lie on both sides

Row | Compound | period change [h]
1 | Oc1ccc2c3c1O[C@H]1c4[nH]c5ccccc5c4C[C@@]4(O)C(C2)N(CC2CC2)CCC314 (some centres undefined) | 0.005
2 | COc1cc(C(O)CN)ccc1O (centres undefined) | -0.145
3 | NC1CC1c1ccccc1 (centres undefined) | 0.03
4 | C[C@@H]1O[C@@H](O[C@H]2C[C@@H](O)[C@]3(CO)[C@@H]4C(CC[C@]3(O)C2)[C@@]2(O)CC[C@H](C3COC(=O)C3)[C@@]2(C)C[C@H]4O)[C@H](O)[C@H](O)[C@H]1O (some centres undefined) | -0.47
5 | NC(CCP(=O)(O)O)C(=O)O (centres undefined) | 0.135

System: not listed separately
Experiment: compounds altering viability of human ES cells (AID 493140; call rule not given here;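 also: cells exposed to compounds for four days before counting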)
Conditions: human embryonic stem cell survival screen; active compounds read high

Row | Compound | survival
6 | CCCCC/C=C\C/C=C\CCCCCCCC(=O)NCCO | 162
7 | CCCCCCCCCCCCCCCCOC[C@@H](COP(=O)([O-])OCC[N+](C)(C)C)OC(C)=O | 78.6
8 | CCCCC/C=C\C/C=C\C/C=C\CCCCCCC(=O)NCCO | 87.2
9 | CCCCC/C=C\C/C=C\C/C=C\C/C=C\CCCC(N)=O | 110
10 | CCCCC/C=C\C/C=C\C/C=C\C/C=C\CCCCCC(=O)NCCO | 86.3
11 | CCCCC/C=C\C[C@@H](/C=C/C=C\C/C=C\CCCC(=O)O)OO | 111
12 | CCCCC/C=C\C=C\[C@H](CCCCCCCC(=O)O)OO | 87.6
13 | CCCCC[C@@H](/C=C/C=C\CCCCCCCC(=O)O)OO | 94.8
14 | CCCCC/C=C\C/C=C\C/C=C\C=C\[C@H](CCCC(=O)O)OO | 114
15 | CCCCC[C@@H](/C=C/C=C\C/C=C\C/C=C\CCCC(=O)O)OO | 120
16 | CCCCCC1OC1C/C=C\CCCCCCCC(=O)O (centres undefined) | 100
17 | N#CC(C#N)=Cc1ccc(O)cc1 | 59.8
18 | CCCCC/C=C\C/C=C\C/C=C\C/C=C\CCCC(=O)NCCO | 114

System: Hepatitis C virus NS3 helicase
Experiment: blockers of NS3h binding to ssDNA – biochemical, fluorescence polarization, LOPAC1280 library, primary screen (AID 687035)
Conditions: Purified HCV NS3 helicase, Cy5-dT15 ssDNA binding fluorescence polarization; active compounds read high; concentration not given here

Row | Compound | inhibition [%]
19 | O=C1CC[C@@]2(O)C3Cc4ccc(O)c5c4C2(CCN3CC2CC2)[C@H]1O5 (some centres undefined) | -6
20 | N=C(N)c1ccc(CS(=O)(=O)F)cc1 | -2
21 | NC(CP(=O)(O)O)C(=O)O (centres undefined) | -2
22 | C[C@]12Cc3cn4c(nc3C=C1CCC1C2CC[C@@]2(C)[C@H]1CC[C@@]2(O)C#N)nc1ccccc14 (some centres undefined) | 0
23 | CC(N)c1cccc(Cl)c1Cl (centres undefined) | -2
24 | C=CCN1CC[C@]23CCCCC2[C@H]1Cc1ccc(O)cc13 (some centres undefined) | -4
25 | O=C1/C(=C/c2ccccc2)C[C@@]2(O)[C@H]3Cc4ccc(O)c5c4[C@@]2(CCN3CC2CC2)[C@H]1O5 | -4
26 | COc1ccc2c(c1)C13CCCCC1C(C2)N(C)CC3 (centres undefined) | -1
27 | N[C@@]1(C(=O)O)CC[C@@H](C(=O)O)C1 | -5
28 | C=CCN1C[C@@H](C)N([C@H](c2ccc(C(=O)N(CC)CC)cc2)c2cccc(OC)c2)C[C@@H]1C | -3
29 | N#CC(=Cc1ccc(O)c(O)c1)C(N)=S | 3
30 | CCNC(=O)[C@H]1O[C@@H](n2cnc3c(N)ncnc32)C(O)[C@H]1O (some centres undefined) | 0
31 | C[C@@H]1O[C@H](C[N+](C)(C)C)C[C@H]1O | -2
32 | c1ccc2cc(CC3=NCCN3)ccc2c1 | -3
33 | C=CCN1CCC23c4c5ccc(O)c4O[C@H]2C(=O)CC[C@@]3(O)C1C5 (some centres undefined) | -4
34 | CCCCCCCCCCCCCC(=O)O[C@@H]1[C@@H](C)[C@@]2(O)[C@@H](C=C(CO)C[C@@]3(O)C(=O)C(C)=C[C@@H]23)C2C(C)(C)[C@@]21OC(C)=O (some centres undefined) | -2
35 | Oc1ccc2c3c1O[C@H]1c4[nH]c5ccccc5c4C[C@@]4(O)C(C2)N(CC2CC2)CCC314 (some centres undefined) | -4
36 | COc1cc(C(O)CN)ccc1O (centres undefined) | -3
37 | NC1CC1c1ccccc1 (centres undefined) | -1
38 | C[C@@H]1O[C@@H](O[C@H]2C[C@@H](O)[C@]3(CO)[C@@H]4C(CC[C@]3(O)C2)[C@@]2(O)CC[C@H](C3COC(=O)C3)[C@@]2(C)C[C@H]4O)[C@H](O)[C@H](O)[C@H]1O (some centres undefined) | -1
39 | NC(CCP(=O)(O)O)C(=O)O (centres undefined) | -3
